Assay outcomes deposited in PubChem by several laboratories.
A selection: hits, their analogues and other compounds. The true share with any hit is near 2%.
S1P4 antagonist: blocks the human S1P4 receptor; S1P4-expressing cells, antagonist mode, reporter read-out; inhibition, % at 4.98 µM; hit rate 0.26% among 220,000; AID 1510; in the data active means inhibition above about 29%;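 further: 0% = wells stimulated with agonist and 100% = vehicle wells without agonist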
S1P4 agonist: agonists of human S1P4 receptor. S1P4-expressing cell line, agonist reporter assay. O95977. AID 1509. hit rate 0.35% among 220,000. activation, % at 4.98 µM; in the data active means activation above about 11%;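 further: 0% = DMSO vehicle and 100% = reference agonist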
PGE2 EP2 inh: inhibitors of human EP2 prostaglandin E2 receptor | C6 glioma cells expressing human EP2, cAMP TR-FRET; cells stimulated with saturating PGE2 | hit rate 0.52% among 260,000 | inhibition, % at 25 µM;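 active means percent inhibition above 40 after rounding to a whole number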;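 further: rat C6 glioma host cells with rolipram phosphodiesterase inhibitor present; the protocol text gives 20 µM as final concentration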
Target sequence (P43116 whole entry, looked up): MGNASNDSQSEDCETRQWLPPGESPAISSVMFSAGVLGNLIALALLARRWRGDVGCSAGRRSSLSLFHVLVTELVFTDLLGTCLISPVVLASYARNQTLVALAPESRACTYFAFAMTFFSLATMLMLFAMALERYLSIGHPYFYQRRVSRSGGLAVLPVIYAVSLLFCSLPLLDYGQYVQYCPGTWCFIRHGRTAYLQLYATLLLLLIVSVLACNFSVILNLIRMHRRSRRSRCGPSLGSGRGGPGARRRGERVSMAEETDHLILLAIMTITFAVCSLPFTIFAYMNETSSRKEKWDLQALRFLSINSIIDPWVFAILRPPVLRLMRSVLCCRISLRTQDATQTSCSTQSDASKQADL
S1P3 antag: blocks the human S1P3 receptor; Q99500; CHO S1P3 NFAT-BLA reporter, FRET fluorescence, antagonist mode; inhibition, % at 4.98 µM; hit rate 0.27% among 170,000; AID 485;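 active means inhibition above the plate cutoff, the mean inhibition of test wells on that plate plus 3 SD, cut at about 28% in these data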;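 further: cells challenged with S1P at its EC80 of 0.8 µM; blue over green emission ratio from cleaved BLA substrate after 4 h stimulation; 0% = S1P-stimulated wells and 100% = unstimulated DMSO-only wells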
Target sequence (Q99500 whole entry, looked up): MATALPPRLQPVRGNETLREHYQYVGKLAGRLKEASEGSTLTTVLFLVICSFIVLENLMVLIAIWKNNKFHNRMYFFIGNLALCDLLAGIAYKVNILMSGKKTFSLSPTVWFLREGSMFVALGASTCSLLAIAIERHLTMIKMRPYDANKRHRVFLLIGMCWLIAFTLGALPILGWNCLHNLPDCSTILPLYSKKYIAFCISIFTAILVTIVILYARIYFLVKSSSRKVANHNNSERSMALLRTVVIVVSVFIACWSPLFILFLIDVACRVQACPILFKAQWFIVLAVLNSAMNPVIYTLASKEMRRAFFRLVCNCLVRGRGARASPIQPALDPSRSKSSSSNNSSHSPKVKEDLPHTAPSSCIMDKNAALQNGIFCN
EP2 mod: modulates human prostaglandin E2 receptor EP2 signaling; hit rate 0.83% among 260,000; induction, % at 25 µM; EP2-expressing cells, cAMP HTRF FRET, PGE2 co-stimulation; P43116;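 active means compounds whose cAMP rise, as percent of the full-agonist control response, exceeds 60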;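 further: rat C6 glioma line stably carrying human EP2 under a CMV promoter; the protocol text gives 20 µM as final concentration; 100% = response of wells given 1 µM PGE2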
Starred values were filed as active, the others as inactive; . = no result shown; + = active, no number; ! = repeats disagree.

SMILES | S1P4 antagonist | S1P4 agonist | PGE2 EP2 inh | S1P3 antag | EP2 mod
Nc1nc2c(ncn2[C@@H]2CC[C@@H](CO)O2)c(=O)n1C(=O)c1ccccc1 | . | . | 56.9* | . | -4.5
CCC1(C)CC2(CCCN(CCC(=O)c3ccccc3)C2)CCO1 (centres undefined) | 1.9 | 2.5 | 80.6*! | -6.1 | -94.3
N#Cc1c(-c2ccc3c(c2)OCO3)cc(-c2ccc(F)cc2)nc1N | . | . | 22.3 | . | 61.4*
O=C(CCN1CCCCCC1)c1ccccc1 | -5.0 | 5.6 | 52.3* | . | -6.9
CCOc1ccccc1NC(=O)CSc1nnc(-c2ccc(C)cc2)n1C | . | . | 7.9 | . | 23.6
CCCOC(=O)C(C)Nc1n[nH]c(=S)[nH]c1=O (centres undefined) | . | . | 86.5* | . | -55.5
CCC(=O)OCc1c(C(F)(F)F)nn(C)c1Sc1ccc(Cl)cc1 | -5.1 | 4.0 | 3.5 | . | 18.5
CC(C)CO/C(=N/S(=O)(=O)c1ccccc1)c1ccccc1 | 0.7 | 1.3 | 0.8 | . | 64.7*
COc1cc2c(cc1NC(=S)Nc1cccc3ccccc13)oc1ccccc12 | -3.8 | -2.4 | 42.5* | . | -27.9
Cc1cc(C)nc(NS(=O)(=O)c2ccc(NC(=S)NC(=O)/C=C/c3cccs3)cc2)n1 | . | . | 63.1* | . | -116.6
C=CCn1c(=N)c(C#N)cc2c(=O)n3ccccc3nc21 | -25.2 | -0.5 | 5.8 | . | 4.4
CCCCCCCCOC(=O)C1=C(C)Nc2nnnn2C1c1cccs1 (centres undefined) | 7.0 | -2.9 | 3.0 | . | 66.0*
O=C1c2ccccc2C(Nc2ccc3c(c2)OCCO3)N1Cc1ccc2c(c1)OCO2 (centres undefined) | -6.9 | 0.1 | 4.1 | 36.2 | -6.4
Cc1c2cccc(Sc3ccccc3)c2c2c3c(cccc13)[S+](c1ccccc1)C2 (centres undefined) | . | . | 42.2* | . | 25.2
CC1=NN(c2ccc([N+](=O)[O-])cc2)C(c2ccccc2)C1 (centres undefined) | 4.5 | 0.4 | 7.9 | 9.2 | 62.5*
Clc1ccc(C(c2nnnn2CC2CCCO2)N2CCN(C3CCCC3)CC2)cc1 (centres undefined) | . | . | 6.5 | . | 3.6
Cc1cc(C)c2cc(CN(Cc3ccco3)C(=O)c3ccccc3)c(=O)[nH]c2c1 | . | . | 6.2 | . | 18.0
CCNC(=S)N(Cc1cccnc1)Cc1cc2cc(OCC)ccc2[nH]c1=O | . | . | 16.5 | . | -33.6
CN1CCN(C2=C(Cl)C(=O)C(c3cnc(N4CCCCC4)s3)=C(Cl)C2=O)CC1 | 8.9 | -0.1 | 103.6* | . | -56.6
N#CC1=C(N)Oc2n[nH]c(-c3ccc(C4CCCCC4)cc3)c2C1c1cccnc1 (centres undefined) | . | . | 11.8 | . | -74.8
CCc1ccccc1NC(=O)CN1C(=O)C(C)(C)Oc2ccc(C(=O)NC3CCCC3)cc21 | . | . | 6.2 | . | -14.1
CNCc1ccccc1Sc1cc(O)ccc1O | -4.0 | -2.0 | 106.0* | -3.0 | -2.8
Cc1ccc(S(=O)(=O)N2c3cc(C)ccc3OCC2C(C)(C)C)cc1 (centres undefined) | -23.4 | 0.0 | 14.7 | . | 62.0*
COc1ccc(NC(=S)N(Cc2ccco2)Cc2cc3cc(C)ccc3[nH]c2=O)cc1 | . | . | 12.2 | . | 13.3
Cn1c(N/N=C/c2cccs2)cc(=O)n(C)c1=O | 0.2 | 1.9 | . | . | 10.3
SMILES | S1P4 antagonist | S1P4 agonist | PGE2 EP2 inh | S1P3 antag | EP2 mod
CC1CCCC(C)N1C(=O)CSc1nnc2c3cc(F)ccc3n(C)c2n1 (centres undefined) | . | . | 9.4 | . | -16.4
C=CCNC(=S)N(Cc1ccccc1)Cc1ccccc1 | -11.2 | 0.9 | 4.5 | 12.9 | 60.7*
COc1ccc(-n2c(SCC(=O)Nc3cc(Cl)ccc3OC)nnc2-c2ccccc2)cc1 | . | . | 11.7 | . | 8.2
CCc1ccc(OCc2n[nH]c(=S)n2Cc2ccccc2)cc1 | -12.7 | 0.5 | 4.4 | -12.0 | 31.1
CN(C)CCNc1nc2c(c(=O)n(C)c(=O)n2C)n1C | . | . | 14.8 | . | -14.1
COCCCNC(=O)c1c(NC(=O)c2ccccc2C)sc2c1CCCC2 | . | . | 45.3* | . | -23.4
COc1ccccc1CNC(=O)c1csc(Cc2ccc(Cl)cc2)n1 | -21.7 | -0.8 | 14.6 | . | 62.1*
O=C(Nc1nc2ccc(F)cc2s1)c1ccccc1F | . | . | 6.4 | . | -53.1
COC(=O)c1cccc(S(=O)(=O)N(Cc2cccs2)Cc2cc3cc(OC)ccc3[nH]c2=O)c1 | . | . | 46.1* | . | -87.6
c1ccc(C2CC(c3cccs3)=NN2c2ccccc2)cc1 (centres undefined) | 1.6 | 10.6 | 19.5 | 5.0 | 9.9
COc1ccccc1Nc1nc2ccc(C)cc2cc1C#N | -13.0 | 1.5 | . | . | 61.4*
CCc1nc(NCc2ccccc2)c(C#N)c2c1CCCC2 | -4.0 | -1.9 | 2.0 | -12.2 | 63.8*
C=CCOc1ccc(/C=C\c2nc(O)c([N+](=O)[O-])c(=O)[nH]2)cc1 | . | . | 13.2 | . | 11.5
COc1ccc(C)cc1N(C(=O)Cc1cccs1)C(C(=O)NC1CCCC1)c1ccc(C)o1 (centres undefined) | . | . | 11.2 | . | 75.2*
O=C(CN1C(=O)c2ccccc2S1(=O)=O)NCc1ccc(Cl)cc1 | . | . | 6.9 | . | 2.7
CCCn1cc(C(=O)N2CCC(c3ccnc4nc(C(F)(F)F)nn34)CC2)c(C)n1 | . | . | . | . | -8.9
CN1CCC[C@H]1c1cccnc1.O=C(O)c1ccccc1O.O=C([OH2+])c1ccccc1O.O=C([OH2+])c1ccccc1O.[Mn+2] | . | . | 40.3* | . | 28.7
CC(=O)N=c1sc2nc3ccccc3nc2n1N(C(C)=O)C(C)=O | 14.2 | 1.6 | 81.3* | -15.3 | 23.5
c1ccc2c(N3CCCCC3)ncnc2c1 | -13.8 | -0.2 | 9.2 | . | -7.2
CC(=O)Nc1ccc(S(=O)(=O)N2CCCCC2c2cccnc2)cc1 (centres undefined) | -9.7 | 2.7 | 6.0 | -1.8 | -5.0
CCOc1cc(/C=C2/COc3ccccc3C2=O)ccc1OCC(=O)N(C)C | 37.3* | -4.5 | 7.9 | 3.0 | -41.0
Cc1nc2ccccc2nc1N1CCCCC1 | -0.2 | 1.3 | 15.8 | -14.0 | 4.7
O=C(O)c1ccc(N/N=C/c2ccc(-c3cc(Cl)ccc3Cl)o2)cc1 | 19.8 | 4.2 | 6.5 | -6.8 | 29.1
CCc1ccccc1NC(=O)N1C2CCCC1CC(NC(=O)C(C)(C)C)C2 (centres undefined) | -11.7 | 0.3 | 6.9 | 62.9* | 11.4
O=C(COc1ccccc1)NC(=S)Nc1ccc2c3c(cccc13)CC2 | -5.0 | 2.5 | 19.6 | . | 54.7
SMILES | S1P4 antagonist | S1P4 agonist | PGE2 EP2 inh | S1P3 antag | EP2 mod
COc1ccc(/C(O)=C2/C(=O)C(=O)NC2c2ccc(F)cc2)cc1OC (centres undefined) | . | . | 12.7 | . | 70.0*
Cc1ccc2[nH]c(=O)c(C(c3nnnn3C3CCCC3)N3CCCC(C)C3)cc2c1 (centres undefined) | . | . | 8.1 | . | 25.2
O=C1C2C3C=CC(CO)(O3)C2C(=O)N1c1ccccc1-c1ccccc1 (centres undefined) | 31.1* | -2.2 | 16.6 | -17.8 | 6.0
Cc1ccc2[nH]c(=O)c(CN(Cc3ccc(F)cc3)Cc3nnnn3C3CCCC3)cc2c1 | . | . | 19.3 | . | 63.1*
Cn1c(N2CCCC(C(=O)NCCc3ccccc3F)C2)nc2ccccc21 (centres undefined) | . | . | 10.0 | . | -8.3
CSC(SC)=C(C#N)C(=O)c1ccccc1 | 8.3 | 0.8 | 48.2* | -21.1 | -37.7
C=CCn1nc(-c2ccccc2)c(N2CCCCC2)cc1=O | 0.3 | -2.3 | 1.1 | -2.1 | -11.1
COC(=O)/C(=C\c1ccc(-c2cc(Cl)ccc2Cl)o1)C(C)=O | . | . | 50.5* | . | -97.5
CCOC(=O)Nc1cccc(Nc2ccccc2)c1 | -6.0 | 0.3 | 5.7 | 32.7 | 61.5*
O=C(O)c1ccc(NC(=S)NC(=O)c2ccc(-c3ccccc3)cc2)cc1 | -17.2 | 0.2 | 66.3* | -15.7 | -88.8
